Each molecule was assayed on Plasmodium berghei ANKA liver stage in HepG2-A16-CD81 (assay: % inhibition of liver stage parasite viability (luciferase); higher = more inhibition). Details: 5 µM; 48 h.
Procedure: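 Single-concentration screen of the MMV Pandemic Response Box. P. falciparum NF54 asexual blood stages: pLDH assay, 72 h at 37 °C, 2 and 20 µM, n=2. Stage IV/V gametocytes (NF54): luciferase reporter (NF54-Pfs16-GFP-Luc, 48 h), ATP bioluminescence (24 h) and PrestoBlue (48 h) at 1 and 5 µM, n=1. P. berghei liver stage (luciferase in HepG2-A16-CD81, 48 h post infection) at 5 µM, n=4. All normalised to DMSO and kill controls as % inhibition.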

Compound | % inhibition of liver stage parasite viability [%]
CCCCc1ccc(C(=O)O)nc1 | 19.3
C[C@@]1(O)[C@H](O)[C@@H](CO)O[C@H]1n1ccc2c(N)ncnc21 | 12.7
COc1ccccc1CN[C@H]1C2CCN(CC2)[C@H]1C(c1ccccc1)c1ccccc1 | 17.8
CC(C)Oc1cccc(NC(=O)c2ccccc2C(F)(F)F)c1 | 23.7
CCN1CCN(Cc2nc3ccc([N+](=O)[O-])cc3c(=O)n2-c2ccccc2F)CC1 | 14.3
COC(=O)Nc1nc2ccccc2[nH]1 | 30.8
NC1(C(=O)O)CCP(=O)(O)CC1 (stereo not drawn) | 19.9
C[C@H]1CC[C@]2(NC1)O[C@H]1C[C@H]3[C@@H]4CC[C@H]5C[C@@H](O)CC[C@]5(C)[C@H]4CC[C@]3(C)[C@H]1[C@@H]2C | 32
CN1C(=O)C(c2ccccc2)C(=O)N(c2ccccc2)c2cc(C(F)(F)F)ccc21 (stereo not drawn) | 7.89
C[N+]1(C)CCCC(OC(=O)C(O)(c2ccccc2)c2ccccc2)C1 (stereo not drawn) | 34
O=C(NC12CC3CC(CC(C3)C1)C2)c1cc2ccccc2[nH]1 | 11.7
COc1cc(C(C)(C)CCCC(C)C)cc(OC)c1OC | 21
Nc1c(C(=O)NCc2ccco2)c2nc3ccccc3nc2n1CCN1CCCCC1 | 28.4
